According to the supplement of paper PMC10849652:
Of roughly 7,900 targets only a part is listed; those with a hit were picked by preference. About 0.6% of all pairs of compound and target were hits. Values without a mark were called inactive.

Legend:
Assay in all cases: log2 fold change, soluble protein after heating vs DMSO (PISA); higher = thermal stabilisation; K562 cells, 10 uM, 30 min; active = over 0.2 and 3.5 SD of the protein, either way, in both replicates (recomputed)
[1] = compound: C#Cc1cccc(Nc2ncnc3cc(OCCOC)c(OCCOC)cc23)c1 [erlotinib]
Outline: (§1)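 Quantification of soluble protein used TMTpro 16plex LC-MS/MS, with channel sums equalised. Samples were the supernatant after 21,000xg for 90 min of pooled aliquots from K562 cells (2×10^6 cells/mL) treated with 10 μM compound for 30 min, heated for 3 min over 48°C-58°C, and extracted in PBS with 0.5% NP-40 at 4°C. Values, from duplicates, describe thermal stability against control samples on a log2 fold-change scale.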

[2] = compound: C/C(=N\NC(=O)C1=CC(=CC=C1)S(=O)(=O)N2CCOCC2)/C3=C(C=CC(=C3)Cl)O
Outline: as §1

[3] = compound: C1=CC(=C(C=C1Cl)C2=NC3=NC=CN=C3C(=N2)NC4=CC=NC=C4)F
Outline: as §1

[4] = compound: C1=CC(=CC=C1C2=NC3=C(N2)C=C(C=C3)C(=O)N)OC4=CC=C(C=C4)Cl
Outline: as §1

[5] = compound: C1=CC2=C(C=CC(=C2)/C=C\3/C(=O)NC(=NCC4=CC=CS4)S3)N=C1
Outline: as §1

[6] = compound: C1=CC2=NC=CN=C2C=C1/C=C/3\C(=O)NC(=O)S3
Outline: as §1

[7] = compound: C1=CC=C(C=C1)C2=NC(=C(N2)C3=CC=NC=C3)C4=CC(=C(C=C4)Cl)O
Outline: as §1

[8] = compound: C1=CC=C2C(=C1)C3=NNC4=CC=CC(=C43)C2=O
Outline: as §1

[9] = compound: C1CCN(C1)C(=O)NC2=CC=CC(=C2)NC3=NC=C(C(=N3)NCCC4=CN=CN4)Br
Outline: as §1

[10] = compound: C1CN(CCC1(CC2=CC=C(C=C2)Cl)N)C3=NC=NC4=C3C=CN4
Outline: as §1

[11] = compound: C1COCCN1CCN2C3=CC=CC=C3N=C2NC(=O)C4=CC(=CC=C4)[N+](=O)[O-] [IRAK-1-4 Inhibitor I]
Outline: as §1

[12] = compound: C=CC(=O)N1CCC[C@@H](n2nc(-c3ccc(Oc4ccccc4)cc3)c3c(N)ncnc32)C1 [ibrutinib]
Outline: as §1

[13] = compound: CC(=O)c1cnc2ccc(-c3cc(Cl)c(O)c(Cl)c3)nc2c1N[C@H]1CC[C@H](CN(C)C)CC1
Outline: as §1

[14] = compound: CC(C)(C)Cn1c(N)nc2ccc(-c3[nH]c(C(C)(C)C)nc3-c3ccc(F)cc3)nc21 [ralimetinib]
Outline: as §1

[15] = compound: CC(C)(O)CC(=O)NCCn1ccc2ncnc(Nc3ccc(Oc4cccc(C(F)(F)F)c4)c(Cl)c3)c21
Outline: as §1

[16] = compound: CC(C)C1=C2N=C(C=C(N2N=C1)NCC3=CC=CC=C3)NCCCCCCN
Outline: as §1

[17] = compound: CC(C)C[C@@H](C=O)NC(=O)[C@H](CC(C)C)NC(=O)[C@H](CC(C)C)NC(=O)OCc1ccccc1
Outline: as §1

[18] = compound: CC(C)N(C[C@H]1O[C@@H](n2cnc3c(N)ncnc32)[C@H](O)[C@@H]1O)[C@H]1C[C@@H](CCc2nc3cc(C(C)(C)C)ccc3[nH]2)C1 [pinometostat]
Outline: as §1

[19] = compound: CC1=C(C(CC(=O)N1)C2=CC=C(C=C2)C(F)(F)F)C(=O)NC3=C(C=C4C(=C3)C=NN4)F
Outline: as §1

[20] = compound: CC1=C(C2=C(C=C1)C(=O)C3=CC=CC=C3N2CCCN)C
Outline: as §1

UniProt Q7Z569, sequence (Q7Z569 whole entry, looked up): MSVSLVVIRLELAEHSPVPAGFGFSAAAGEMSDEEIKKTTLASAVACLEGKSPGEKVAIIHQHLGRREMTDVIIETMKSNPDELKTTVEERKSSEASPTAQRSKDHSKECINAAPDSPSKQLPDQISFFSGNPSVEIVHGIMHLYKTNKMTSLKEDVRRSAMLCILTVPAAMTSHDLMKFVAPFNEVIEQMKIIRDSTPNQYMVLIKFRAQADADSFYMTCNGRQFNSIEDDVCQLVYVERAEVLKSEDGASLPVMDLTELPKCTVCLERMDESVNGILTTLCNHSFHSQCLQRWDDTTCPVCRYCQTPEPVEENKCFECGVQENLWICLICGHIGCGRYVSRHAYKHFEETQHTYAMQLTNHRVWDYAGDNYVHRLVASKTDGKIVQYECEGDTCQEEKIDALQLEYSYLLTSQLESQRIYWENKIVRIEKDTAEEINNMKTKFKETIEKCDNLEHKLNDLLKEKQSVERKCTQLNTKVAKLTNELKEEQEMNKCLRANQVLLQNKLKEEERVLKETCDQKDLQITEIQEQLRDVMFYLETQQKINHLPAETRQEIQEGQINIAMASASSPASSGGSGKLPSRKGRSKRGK
UniProt Q9NVI7, sequence (Q9NVI7 whole entry, looked up): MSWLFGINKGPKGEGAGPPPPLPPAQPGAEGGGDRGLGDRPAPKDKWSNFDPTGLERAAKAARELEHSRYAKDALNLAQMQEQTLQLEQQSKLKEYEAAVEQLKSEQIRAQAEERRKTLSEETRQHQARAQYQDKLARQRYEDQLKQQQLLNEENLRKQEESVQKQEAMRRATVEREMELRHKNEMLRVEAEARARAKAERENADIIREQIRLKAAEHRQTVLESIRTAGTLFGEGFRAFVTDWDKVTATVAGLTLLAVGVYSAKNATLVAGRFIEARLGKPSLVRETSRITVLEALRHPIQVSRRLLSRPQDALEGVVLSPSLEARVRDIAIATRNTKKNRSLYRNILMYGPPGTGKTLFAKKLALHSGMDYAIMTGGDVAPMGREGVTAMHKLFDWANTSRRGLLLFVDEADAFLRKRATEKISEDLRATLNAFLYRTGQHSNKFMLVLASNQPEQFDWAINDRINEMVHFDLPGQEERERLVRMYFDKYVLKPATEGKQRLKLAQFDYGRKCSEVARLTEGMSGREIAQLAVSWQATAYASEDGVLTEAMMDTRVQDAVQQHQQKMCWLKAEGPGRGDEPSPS
UniProt O60566, sequence (O60566 whole entry, looked up): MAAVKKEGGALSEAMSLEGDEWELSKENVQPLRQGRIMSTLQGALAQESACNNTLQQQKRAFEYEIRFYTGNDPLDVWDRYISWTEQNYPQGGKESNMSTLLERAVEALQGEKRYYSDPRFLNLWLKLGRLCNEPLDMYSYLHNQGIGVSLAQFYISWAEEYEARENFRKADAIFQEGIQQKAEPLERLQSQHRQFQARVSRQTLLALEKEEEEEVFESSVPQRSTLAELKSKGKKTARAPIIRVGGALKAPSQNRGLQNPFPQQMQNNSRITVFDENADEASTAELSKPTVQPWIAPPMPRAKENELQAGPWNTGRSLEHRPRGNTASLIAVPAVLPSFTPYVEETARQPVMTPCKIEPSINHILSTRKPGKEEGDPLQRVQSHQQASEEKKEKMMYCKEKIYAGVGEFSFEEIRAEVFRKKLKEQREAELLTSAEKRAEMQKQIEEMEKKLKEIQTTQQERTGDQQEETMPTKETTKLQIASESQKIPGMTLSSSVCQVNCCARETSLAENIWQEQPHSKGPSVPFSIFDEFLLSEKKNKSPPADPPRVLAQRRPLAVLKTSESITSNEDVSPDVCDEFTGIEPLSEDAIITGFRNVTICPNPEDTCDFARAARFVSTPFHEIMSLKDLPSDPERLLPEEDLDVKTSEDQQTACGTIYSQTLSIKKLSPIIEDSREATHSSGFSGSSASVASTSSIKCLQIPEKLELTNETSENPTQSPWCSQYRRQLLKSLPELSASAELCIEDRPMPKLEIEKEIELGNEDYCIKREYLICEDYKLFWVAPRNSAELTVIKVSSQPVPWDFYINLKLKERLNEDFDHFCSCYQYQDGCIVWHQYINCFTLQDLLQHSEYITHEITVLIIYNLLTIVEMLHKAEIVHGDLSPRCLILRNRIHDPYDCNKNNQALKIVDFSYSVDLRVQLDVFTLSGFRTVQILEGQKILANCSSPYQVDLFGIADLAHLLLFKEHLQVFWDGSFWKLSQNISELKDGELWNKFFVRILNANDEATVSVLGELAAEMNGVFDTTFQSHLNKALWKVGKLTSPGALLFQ
UniProt O15440, sequence (O15440 whole entry, looked up): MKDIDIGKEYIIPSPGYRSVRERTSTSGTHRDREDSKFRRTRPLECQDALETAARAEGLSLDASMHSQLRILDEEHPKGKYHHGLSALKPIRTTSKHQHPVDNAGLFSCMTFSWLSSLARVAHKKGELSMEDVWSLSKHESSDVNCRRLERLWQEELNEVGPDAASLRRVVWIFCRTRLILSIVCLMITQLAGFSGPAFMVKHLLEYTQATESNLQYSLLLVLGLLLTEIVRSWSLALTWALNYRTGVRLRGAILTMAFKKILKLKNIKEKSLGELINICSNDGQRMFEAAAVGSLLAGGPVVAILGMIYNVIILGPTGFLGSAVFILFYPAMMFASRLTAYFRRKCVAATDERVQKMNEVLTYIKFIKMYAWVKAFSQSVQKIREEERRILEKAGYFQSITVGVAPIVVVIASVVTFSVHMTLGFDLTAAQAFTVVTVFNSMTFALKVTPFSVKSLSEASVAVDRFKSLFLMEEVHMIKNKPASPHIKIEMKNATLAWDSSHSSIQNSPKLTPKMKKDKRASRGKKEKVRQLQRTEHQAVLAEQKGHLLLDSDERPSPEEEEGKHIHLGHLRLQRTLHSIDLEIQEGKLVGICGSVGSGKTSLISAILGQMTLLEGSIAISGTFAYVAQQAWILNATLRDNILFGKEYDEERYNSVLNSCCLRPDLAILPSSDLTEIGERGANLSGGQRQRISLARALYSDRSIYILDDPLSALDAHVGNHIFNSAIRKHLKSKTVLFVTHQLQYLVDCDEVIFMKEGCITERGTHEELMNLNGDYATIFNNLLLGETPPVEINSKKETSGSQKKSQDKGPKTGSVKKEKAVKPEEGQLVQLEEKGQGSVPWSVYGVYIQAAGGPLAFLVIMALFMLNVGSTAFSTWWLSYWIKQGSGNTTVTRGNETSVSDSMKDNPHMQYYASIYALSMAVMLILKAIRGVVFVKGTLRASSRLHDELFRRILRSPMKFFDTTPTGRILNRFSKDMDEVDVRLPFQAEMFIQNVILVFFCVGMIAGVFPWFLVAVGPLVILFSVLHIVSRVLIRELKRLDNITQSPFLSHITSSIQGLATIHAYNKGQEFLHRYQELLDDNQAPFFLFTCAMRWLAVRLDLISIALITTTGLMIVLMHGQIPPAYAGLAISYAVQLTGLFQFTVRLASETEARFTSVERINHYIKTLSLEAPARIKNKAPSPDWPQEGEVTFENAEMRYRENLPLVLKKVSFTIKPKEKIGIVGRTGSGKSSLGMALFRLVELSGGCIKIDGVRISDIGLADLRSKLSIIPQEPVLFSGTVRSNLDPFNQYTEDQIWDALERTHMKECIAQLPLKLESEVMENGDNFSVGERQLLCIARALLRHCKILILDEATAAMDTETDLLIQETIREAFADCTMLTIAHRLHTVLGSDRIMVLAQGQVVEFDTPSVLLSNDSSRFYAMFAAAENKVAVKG
UniProt Q93050, sequence (Q93050 whole entry, looked up): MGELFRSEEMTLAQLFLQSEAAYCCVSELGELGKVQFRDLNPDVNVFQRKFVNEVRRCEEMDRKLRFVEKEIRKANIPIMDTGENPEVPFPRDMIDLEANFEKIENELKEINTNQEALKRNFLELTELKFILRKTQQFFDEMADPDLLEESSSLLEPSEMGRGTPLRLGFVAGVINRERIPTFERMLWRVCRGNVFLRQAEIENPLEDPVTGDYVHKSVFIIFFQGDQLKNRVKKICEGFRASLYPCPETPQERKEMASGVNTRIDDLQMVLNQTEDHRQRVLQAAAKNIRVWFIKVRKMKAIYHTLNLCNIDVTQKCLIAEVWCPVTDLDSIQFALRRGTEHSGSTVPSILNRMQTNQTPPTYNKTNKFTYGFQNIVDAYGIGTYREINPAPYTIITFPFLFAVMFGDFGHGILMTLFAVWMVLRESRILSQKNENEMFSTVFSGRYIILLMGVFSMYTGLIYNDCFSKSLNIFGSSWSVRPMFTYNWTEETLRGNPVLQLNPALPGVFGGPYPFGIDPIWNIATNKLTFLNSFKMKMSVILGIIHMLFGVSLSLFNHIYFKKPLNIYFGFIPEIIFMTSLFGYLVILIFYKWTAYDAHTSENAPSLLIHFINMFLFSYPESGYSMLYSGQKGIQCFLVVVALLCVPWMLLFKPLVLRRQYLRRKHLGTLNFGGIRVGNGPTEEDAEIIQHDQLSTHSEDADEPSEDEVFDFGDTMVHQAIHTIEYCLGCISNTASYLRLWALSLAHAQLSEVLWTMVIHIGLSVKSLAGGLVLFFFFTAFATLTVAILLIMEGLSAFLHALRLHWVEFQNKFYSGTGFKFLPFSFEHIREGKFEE
UniProt Q9NRZ7, sequence (Q9NRZ7 whole entry, looked up): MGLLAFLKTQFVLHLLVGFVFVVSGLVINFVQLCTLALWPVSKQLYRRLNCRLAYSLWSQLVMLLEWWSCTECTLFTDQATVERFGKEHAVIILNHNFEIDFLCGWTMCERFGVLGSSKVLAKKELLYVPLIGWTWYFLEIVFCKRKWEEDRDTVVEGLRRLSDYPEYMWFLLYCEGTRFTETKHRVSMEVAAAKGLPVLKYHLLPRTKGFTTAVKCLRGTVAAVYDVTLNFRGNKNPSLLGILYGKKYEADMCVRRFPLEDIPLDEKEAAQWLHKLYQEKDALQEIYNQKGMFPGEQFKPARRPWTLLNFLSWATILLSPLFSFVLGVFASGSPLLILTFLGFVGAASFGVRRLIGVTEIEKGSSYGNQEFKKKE
UniProt Q16864, sequence (Q16864 whole entry, looked up): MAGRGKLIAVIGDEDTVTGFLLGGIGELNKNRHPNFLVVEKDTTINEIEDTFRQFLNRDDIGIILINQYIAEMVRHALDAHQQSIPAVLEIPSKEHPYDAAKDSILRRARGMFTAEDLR

Target	log2 fold change [1]	log2 fold change [2]	log2 fold change [3]	log2 fold change [4]	log2 fold change [5]	log2 fold change [6]	log2 fold change [7]	log2 fold change [8]	log2 fold change [9]	log2 fold change [10]	log2 fold change [11]	log2 fold change [12]	log2 fold change [13]	log2 fold change [14]	log2 fold change [15]	log2 fold change [16]	log2 fold change [17]	log2 fold change [18]	log2 fold change [19]	log2 fold change [20]
APOB (UniProt P04114)	0.062	0.008	0.042	-0.024	-0.018	0.05	0.046	-0.011	0.018	-0.174	0.042	-0.012	0.045	-0.239	-0.295	-0.438	0.403	-0.171	0.066	0.021
BUB1B isoform 3 (UniProt O60566)	0.019	0.054	-0.049	-0.031	0.157	0.052	0.037	-0.038	-0.031	-0.095	-0.092	-0.039	-0.023	0.106	-0.089	-0.098	0.09	0.11	-0.011	0.017
AGAP3 isoform 4 (UniProt Q96P47)	0.11	0	-0.078	-0.062	0.017	0.183	-0.024	-0.082	-0.075	0.127	-0.024	-0.018	-0.223	0.25	0.009	-0.182	-0.044	0.245	-0.107	-0.043
BRAP (UniProt Q7Z569)	0.114	0.09	0.022	0.012	0.001	0.032	0.172	-0.023	-0.07	-0.059	-0.032	-0.066	-0.018	0.16	-0.016	-0.11	-0.093	0.033	0.026	0.263 (active)
AGPAT3 isoform 3 (UniProt Q9NRZ7)	0.009	-0.008	0.028	-0.009	0.028	0.12	0.04	0.006	0	0.067	0.012	0	-0.024	-0.02	-0.001	-0.071	-0.001	0.034	-0.011	0.03
ABCC5 (UniProt O15440)	-0.027	0.035	0.064	-0.004	0.059	-0.048	-0.014	-0.071	-0.037	0.129	-0.035	-0.082	0	0.001	-0.121	0.119	0.046	0.086	0.038	0.116
ATP6V0A1 isoform 3 (UniProt Q93050)	-0.086	-0.041	-0.176	0.061	0	-0.008	-0.232	0.052	-0.066	-0.195	-0.068	0	-0.033	0.087	0.019	-0.463 (active)	0.125	0.198	0.067	0.011
ATP6V1F isoform 2 (UniProt Q16864)	-0.049	-0.017	0.232	0.077	0.04	0.189	-0.017	-0.024	-0.066	-0.222	0.053	-0.003	-0.189	-0.054	-0.132	-0.024	-0.059	-0.009	0.039	0.253
ATAD3A isoform 2 (UniProt Q9NVI7)	-0.036	0.02	-0.045	0.006	-0.038	-0.013	-0.04	0.017	0.037	-0.101	-0.005	0.08	-0.075	0.009	-0.023	-0.468 (active)	0.075	0.082	0	0.096
